Composite z-score and z-score data for five compounds are collected here from PubChem BioAssay.

Calls of active or inactive are those of the source.

Experiment [1] can be described thus: small molecules captured by biotinylated probe aFSTL3 – biochemical, small-molecule microarray, fluorescence 635/667, stem cell growth factor project, primary screen (AID 1064).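 Also: measures binding of the biotinylated anti-FSTL3 antibody to printed compounds.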 The conditions noted are these: higher = more signal.
Experiment [2] can be described thus: binders from COS7 lysate, DM2A8 probe, primary screen, torsin A project, cell lysate, small-molecule microarray, fluorescence 635/667 (AID 1065). The conditions noted are these: higher = more signal, COS7 lysate expressing mutant human TOR1A.
A short description of experiment [3]: small molecules captured by biotinylated probe aFGF2 – biochemical, small-molecule microarray, fluorescence 635/667, stem cell growth factor project, primary screen (AID 1067).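 Also: measures binding of biotinylated aFGF2 protein to printed compounds on slides; z-score merges feature fluorescence and signal-to-noise across triplicate slides.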 As to conditions: higher = more signal.
The nature of experiment [4]: small molecules captured by biotinylated probe aFGF10 – biochemical, small-molecule microarray, fluorescence 635/667, stem cell growth factor project, primary screen (AID 1071).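 Also: score merges 667 nm spot intensity and signal to noise from triplicate slides.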 As to conditions: higher = more signal.
Experiment [5] concerns the target Neurogenic locus notch homolog protein 2 (Homo sapiens) (UniProt Q04721). As to the kind of experiment: small molecules binding Notch2 protein – biochemical, small-molecule microarray, 635 nm fluorescence, stem cell growth factors, primary screen (AID 1073). As to conditions: higher = more signal.
Experiment [6] deals with Pro-neuregulin-1, membrane-bound isoform (Homo sapiens) (UniProt Q02297). The experiment can be described thus: small molecules binding neuregulin-1 protein – biochemical, small-molecule microarray, fluorescence 635/667, psychiatric disease protein project, primary screen (AID 1075).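 Also: score combines 667 nm spot fluorescence with signal to noise.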 The conditions noted are these: NRG1 binding, 635 nm fluorescence, higher = more signal.
The test system of experiment [7] is Neuregulin-1 EGF-like domain. As to the kind of experiment: small molecules binding NRG1 EGF domain – biochemical, small-molecule microarray, 635 nm fluorescence, primary screen (AID 1081).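 Also: binding of the protein to compounds printed on small-molecule microarray slides.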 As to conditions: higher = more signal.
Experiment [8] is described as follows: FRG1 expression reporter modulators in myotubes – cell-based, C2C12 myotubes, firefly/Renilla luciferase, luminescence, FRG1 inhibition for FSHD, primary screen (AID 1084). The conditions noted are these: FRG1 promoter luciferase, higher = more signal, called active from +8 up or from −8 down.
Experiment [9] can be described thus: small molecules captured by biotinylated probe aFST – biochemical, small-molecule microarray, fluorescence 635/667, stem cell growth factor project, primary screen (AID 1086).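 Also: score merges 667 nm fluorescence with signal-to-noise of each printed compound spot.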 The conditions noted are these: higher = more signal.
Experiment [10] in a line: binders of probe aHhip on microarray, primary screen, stem cell growth factor project, biochemical, small-molecule microarray, fluorescence 635/667 (AID 1087).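 Also: score merges spot fluorescence at 667nm with spot signal to noise ratio.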 The conditions noted are these: higher = more signal.
For experiment [11], the system named is PRMT1 (protein arginine N-methyltransferase 1). The experiment can be described thus: small molecules binding arginine methyltransferase PRMT1 – biochemical, small-molecule microarray, 635 nm fluorescence, primary screen (AID 1088).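 Also: binding of Prmt1 protein to compounds spotted on small-molecule microarray slides.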 The conditions noted are these: higher = more signal.
Experiment [12] can be described thus: growth effects on S. cerevisiae YJM789 – YJM789 clinical isolate, OD600, 24 h, basal, primary screen (AID 1089).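 Also: growth of clinical yeast isolate S. cerevisiae YJM 789 seeded 1000 cells per well; test concentration not given here.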 As to conditions: higher = more signal, called active from +8 up or from −8 down.
Experiment [13] is described as follows: S. pombe growth modifiers, basal conditions – strain 972, OD600, 24 h, no modulator, primary screen (AID 1090).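 Also: basal condition with compound alone and no growth modifier present; test concentration not given here.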 The conditions noted are these: S. pombe 972 growth, higher = more signal, called active from +8 up or from −8 down.
Experiment [14] in a line: budding yeast growth modifiers under rapamycin – strain BY4716, OD600, 96 h, primary screen (AID 1091). Also: test concentration not given here. As to conditions: S. cerevisiae BY4716 + rapamycin, higher = more signal, called active from +8 up or from −8 down.
The target in experiment [15] is Torsin-1A-interacting protein 2 (Homo sapiens) (UniProt Q8NFQ8). As to the kind of experiment: small molecules binding lysate-expressed LULL1 – cell lysate, human LULL1 lysate, 635/667 nm fluorescence, primary screen (AID 1092).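 Also: probe is lysate of COS7 cells overexpressing human LULL1; score merges per-feature 667 nm fluorescence with signal-to-noise.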 The conditions noted are these: small-molecule microarray, hLULL1 lysate binding, 635 nm fluorescence; higher = more signal.
Experiment [16] in a line: optical density change of DRC41 E. coli – strain DRC41, OD650, 24 h, E. coli filamentation project, primary screen (AID 1093).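 Also: MC1000 strain lacking acrAB efflux and sulA so SOS filamentation is blocked; test concentration not given here.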 The conditions noted are these: E. coli DRC41 growth, higher = more signal, called active from +8 up or from −8 down.
Experiment [17] is described as follows: probe aLefty2 binding to arrayed compounds – biochemical, biotinylated probe, 635/667 nm fluorescence, primary screen (AID 1094).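 Also: score merges spot fluorescence near 667 nm with spot signal-to-noise ratio.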 The conditions noted are these: small-molecule microarray, higher = more signal.
Experiment [18] relates to Noggin (protein binding on small-molecule microarray). The experiment can be described thus: small molecules binding Noggin protein – biochemical, 635/667 nm fluorescence, primary screen (AID 1095).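 Also: score merges 667 nm feature fluorescence with signal to noise over triplicate slides.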 The conditions noted are these: 635 nm fluorescence, higher = more signal.
Experiment [19] addresses Neurogenic locus notch homolog protein 3 (Homo sapiens) (UniProt Q9UM47). As to the kind of experiment: small molecules binding NOTCH3 protein – biochemical, 635/667 nm fluorescence, primary screen (AID 1096). The conditions noted are these: small-molecule microarray, 635 nm fluorescence, higher = more signal.
Experiment [20] can be described thus: probe aEGFR binding to arrayed compounds – biochemical, biotinylated probe, 635/667 nm fluorescence, primary screen (AID 1097).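 Also: probe is a biotinylated anti-EGFR antibody binding compounds printed on slides; score combines fluorescence near 667 nm and signal to noise of each spot.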 The conditions noted are these: small-molecule microarray, higher = more signal.

Chain of Neurogenic locus notch homolog protein 2 (Homo sapiens) (Q04721 whole entry, looked up, canonical isoform): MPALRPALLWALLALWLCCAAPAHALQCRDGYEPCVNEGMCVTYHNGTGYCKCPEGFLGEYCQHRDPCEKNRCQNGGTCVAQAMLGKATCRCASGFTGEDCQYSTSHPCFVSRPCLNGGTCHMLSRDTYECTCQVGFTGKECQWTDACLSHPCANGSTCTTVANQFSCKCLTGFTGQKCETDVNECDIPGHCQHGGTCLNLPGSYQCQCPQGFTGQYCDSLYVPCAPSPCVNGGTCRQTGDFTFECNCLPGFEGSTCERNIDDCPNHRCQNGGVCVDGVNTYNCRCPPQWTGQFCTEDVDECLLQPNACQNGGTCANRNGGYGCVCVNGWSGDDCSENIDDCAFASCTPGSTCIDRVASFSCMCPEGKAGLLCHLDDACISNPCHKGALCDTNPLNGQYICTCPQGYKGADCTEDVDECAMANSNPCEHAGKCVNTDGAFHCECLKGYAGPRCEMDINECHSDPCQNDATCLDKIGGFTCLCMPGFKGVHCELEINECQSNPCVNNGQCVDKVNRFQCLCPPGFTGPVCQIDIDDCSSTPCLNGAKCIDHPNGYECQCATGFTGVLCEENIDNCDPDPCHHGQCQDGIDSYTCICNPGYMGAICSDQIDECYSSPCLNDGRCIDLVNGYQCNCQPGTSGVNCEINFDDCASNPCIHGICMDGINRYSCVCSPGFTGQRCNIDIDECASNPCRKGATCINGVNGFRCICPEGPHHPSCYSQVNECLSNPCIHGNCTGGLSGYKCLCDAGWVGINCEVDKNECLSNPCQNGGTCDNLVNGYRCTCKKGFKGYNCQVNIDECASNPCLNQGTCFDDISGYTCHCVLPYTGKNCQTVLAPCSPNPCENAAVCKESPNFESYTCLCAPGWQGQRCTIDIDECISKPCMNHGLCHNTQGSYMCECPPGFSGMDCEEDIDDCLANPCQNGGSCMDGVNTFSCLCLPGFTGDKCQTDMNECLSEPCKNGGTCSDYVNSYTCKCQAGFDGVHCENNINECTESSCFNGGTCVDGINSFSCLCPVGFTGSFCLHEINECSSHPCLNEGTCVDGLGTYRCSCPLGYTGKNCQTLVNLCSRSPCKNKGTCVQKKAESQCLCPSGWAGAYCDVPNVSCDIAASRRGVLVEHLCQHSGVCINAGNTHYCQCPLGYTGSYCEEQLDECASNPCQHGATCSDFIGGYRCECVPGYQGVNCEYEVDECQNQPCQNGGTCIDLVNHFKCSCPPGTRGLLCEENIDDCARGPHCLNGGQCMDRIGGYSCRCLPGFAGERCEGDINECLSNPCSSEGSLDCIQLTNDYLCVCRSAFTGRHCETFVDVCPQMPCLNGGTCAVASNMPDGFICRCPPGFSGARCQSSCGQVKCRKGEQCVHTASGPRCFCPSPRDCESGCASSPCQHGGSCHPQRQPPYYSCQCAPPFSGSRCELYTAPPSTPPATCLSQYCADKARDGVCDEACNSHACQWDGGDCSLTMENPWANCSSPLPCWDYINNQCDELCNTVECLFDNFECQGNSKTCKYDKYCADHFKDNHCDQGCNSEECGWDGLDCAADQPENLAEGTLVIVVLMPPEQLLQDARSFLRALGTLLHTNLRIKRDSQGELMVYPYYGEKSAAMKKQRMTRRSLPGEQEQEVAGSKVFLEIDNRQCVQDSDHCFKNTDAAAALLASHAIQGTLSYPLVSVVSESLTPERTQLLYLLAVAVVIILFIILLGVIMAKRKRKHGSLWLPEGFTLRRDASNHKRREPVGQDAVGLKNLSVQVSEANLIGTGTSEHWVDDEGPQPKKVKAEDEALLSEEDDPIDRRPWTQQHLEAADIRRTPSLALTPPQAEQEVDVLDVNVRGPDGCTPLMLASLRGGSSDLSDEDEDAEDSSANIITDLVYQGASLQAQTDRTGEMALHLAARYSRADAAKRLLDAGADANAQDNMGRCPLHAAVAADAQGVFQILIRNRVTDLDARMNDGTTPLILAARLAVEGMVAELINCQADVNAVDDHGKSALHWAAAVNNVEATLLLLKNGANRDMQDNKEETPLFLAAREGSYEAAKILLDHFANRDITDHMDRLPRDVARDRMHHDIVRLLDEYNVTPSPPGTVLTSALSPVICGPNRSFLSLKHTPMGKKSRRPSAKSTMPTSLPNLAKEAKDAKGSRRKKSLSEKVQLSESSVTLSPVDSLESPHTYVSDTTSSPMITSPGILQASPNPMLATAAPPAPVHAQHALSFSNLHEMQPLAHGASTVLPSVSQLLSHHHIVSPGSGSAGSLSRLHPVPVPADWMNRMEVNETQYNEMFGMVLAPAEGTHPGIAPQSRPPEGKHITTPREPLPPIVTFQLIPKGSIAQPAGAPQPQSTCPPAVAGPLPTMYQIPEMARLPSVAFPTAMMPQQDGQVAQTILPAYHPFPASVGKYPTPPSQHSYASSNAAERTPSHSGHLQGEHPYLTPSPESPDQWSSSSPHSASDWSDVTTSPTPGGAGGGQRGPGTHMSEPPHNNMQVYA
Chain of Pro-neuregulin-1, membrane-bound isoform (Homo sapiens) (Q02297 whole entry, looked up, the tested form may be a part, canonical isoform): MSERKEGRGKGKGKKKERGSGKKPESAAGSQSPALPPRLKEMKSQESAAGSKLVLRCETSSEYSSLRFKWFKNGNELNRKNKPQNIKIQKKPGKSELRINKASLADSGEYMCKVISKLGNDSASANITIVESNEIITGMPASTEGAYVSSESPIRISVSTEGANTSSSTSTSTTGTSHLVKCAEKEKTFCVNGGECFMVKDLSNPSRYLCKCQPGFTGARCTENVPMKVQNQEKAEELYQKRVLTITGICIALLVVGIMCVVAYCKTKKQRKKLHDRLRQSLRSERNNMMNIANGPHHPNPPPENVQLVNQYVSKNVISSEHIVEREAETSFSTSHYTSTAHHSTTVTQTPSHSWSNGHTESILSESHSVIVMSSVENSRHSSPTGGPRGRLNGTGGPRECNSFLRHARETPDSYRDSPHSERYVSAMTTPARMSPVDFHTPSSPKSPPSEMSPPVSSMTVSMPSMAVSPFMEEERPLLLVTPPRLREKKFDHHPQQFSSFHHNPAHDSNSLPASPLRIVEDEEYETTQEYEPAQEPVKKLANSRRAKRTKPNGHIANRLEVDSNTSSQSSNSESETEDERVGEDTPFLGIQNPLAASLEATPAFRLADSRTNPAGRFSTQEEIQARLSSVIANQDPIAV
Chain of Torsin-1A-interacting protein 2 (Homo sapiens) (Q8NFQ8 whole entry, looked up): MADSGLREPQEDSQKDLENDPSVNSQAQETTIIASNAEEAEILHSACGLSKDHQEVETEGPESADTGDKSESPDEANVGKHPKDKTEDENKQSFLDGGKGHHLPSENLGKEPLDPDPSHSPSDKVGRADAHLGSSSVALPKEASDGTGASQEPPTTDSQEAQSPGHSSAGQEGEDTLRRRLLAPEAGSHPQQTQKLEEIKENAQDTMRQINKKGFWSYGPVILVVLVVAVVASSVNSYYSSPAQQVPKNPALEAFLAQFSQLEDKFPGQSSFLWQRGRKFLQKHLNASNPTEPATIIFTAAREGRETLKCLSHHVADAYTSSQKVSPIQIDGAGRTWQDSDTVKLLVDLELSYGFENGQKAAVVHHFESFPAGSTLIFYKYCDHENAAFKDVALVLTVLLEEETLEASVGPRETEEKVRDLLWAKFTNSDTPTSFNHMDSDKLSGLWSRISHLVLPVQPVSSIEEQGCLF

With `CC[C@H]1C2=C3C(CC[C@H]4C(OCc5ccc(F)cc5C(F)(F)F)OC[C@](C)([C@@H]34)N(C(=O)OC(C)(C)C)C2)C(COC)C1COC` (stereo not given in full), the composite z-score is -0.117 in [1]; -0.281 in experiment [2]; 0.0253 in [3]; 0.0921 in experiment [4]; 0.84 in experiment [5]; 0.336 in experiment [6]. The composite z-score in experiment [7] was -0.0151; in [9], 0.857; in experiment [10], -0.329; in [11], -0.728; in [15], 1.68; in experiment [17], 0.0392. Also, the results for the composite z-score in experiment [18], in experiment [19] and in experiment [20] were -0.207, 0.949 and -0.113, respectively. Further, the z-score in [8] is 1.18 (inactive); in [12], 0.242 (inactive); in experiment [13], 0.78 (inactive); in [14], 0.153 (inactive); in [16], -0.773 (inactive).
With `O=C1OCC=C[C@H]2OC34C=CCN(Cn5nnc6ccccc65)C(=O)[C@H]3N(CCCO)C(=O)[C@@H]4[C@@H]12` (stereo not given in full), the composite z-score in [1] was 0.466; in [2], -0.772; in experiment [3], -0.0015; in [4], 0.0131; in [5], -1.04; in experiment [6], 1.09. Further, the composite z-score is 1.54 in experiment [7]; -0.772 in experiment [9]; -0.0618 in experiment [10]; -0.169 in experiment [11]; 0.433 in experiment [15]; -0.217 in experiment [17]. For the same compound, the composite z-score was -0.2 in experiment [18], -0.579 in experiment [19] and -0.356 in [20]. In addition, the z-score was 0.67 (inactive) in experiment [8]; 0.465 (inactive) in experiment [12]; -0.883 (inactive) in experiment [13]; -0.437 (inactive) in [14]; 1.93 (inactive) in [16].
`CCCCC(O)C1C=CC2C(=O)N(c3ccccc3)C(=O)C2N1Nc1ccc(C(C)C)cc1` (stereo not given): the composite z-score in experiment [1] was -0.158; in [2], -0.534; in experiment [3], 0.0662; in [4] it was 0.47; in experiment [5], 1.44; in experiment [6] it was 1.85. The composite z-score is 0.697 in experiment [7]; 1.13 in [9]; -0.217 in experiment [10]; 1.37 in experiment [11]; 3.01 in [15]; -0.122 in experiment [17]. Further, the composite z-score is 0.49 in experiment [18], 1.03 in experiment [19] and -0.067 in experiment [20]. Besides, the z-score is -0.875 (inactive) in experiment [8]; 0.603 (inactive) in experiment [12]; -0.582 (inactive) in experiment [13]; 0.0624 (inactive) in experiment [14]; -1.32 (inactive) in [16].
`O=C1c2ccccc2[C@](Cc2ccccc2I)(C(=O)NCC(F)(F)F)[C@H](c2ccc(CO)cc2)N1C1CCCCC1`: the composite z-score in [1] is -0.0894; in experiment [2], -0.089; in experiment [3], 0.0772; in experiment [4] it was 0.94; in experiment [5] it was 1.14; in experiment [6], 1.76. Also, the composite z-score in [7] was 0.985; in experiment [9] it was 0.593; in experiment [10] it was -0.134; in experiment [11], 1.56; in experiment [15], 3.02; in [17], -0.0408. Moreover, the composite z-score in [18] is 0.169; in experiment [19] it was 1.08; in experiment [20], -0.0315. Moreover, the z-score in experiment [8] is -0.85 (inactive); in experiment [12], 0.0808 (inactive); in [13], -1.76 (inactive); in experiment [14] it was -0.0447 (inactive); in experiment [16] it was 1.38 (inactive).
For `COCCCNC(=O)[C@@]1(Cc2ccccc2N=[N+]=[N-])N=C(c2ccc(OCCCO)cc2)O[C@H]1c1ccccc1`, the composite z-score in experiment [1] worked out at 0.6; in [2], 2.55; in [3], 0.153; in [4], 0.904; in experiment [5], 0.629; in experiment [6], 1.38. Moreover, the composite z-score amounted to 1.17 in experiment [7]; 0.404 in experiment [9]; 0.212 in experiment [10]; 1.55 in experiment [11]; 3.1 in experiment [15]; 0.0894 in experiment [17]. The composite z-score in experiment [18] was 0.923; in [19], 0.74; in experiment [20], -0.096. Also, the z-score in experiment [8] is -1.98 (inactive); in experiment [12], -0.22 (inactive); in experiment [13], -1.17 (inactive); in experiment [14], 0.388 (inactive); in [16], 0.478 (inactive).
